# From the supplement of paper PMC6555819
# Test system: VDR:RXRa (NR concentration 270 nM, RXRa partner concentration 90 nM)
# Assay: PBM binding z-score (relative to random genomic background probes); higher = stronger binding; sequences stand for … in GC…GCGATTGACAGCGTAGAATGAAGG
# Procedure: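 Protein-binding microarray (Agilent 4x180K custom design, double-stranded 60-nt probes: 5' GC cap, 34-nt variable region, 24-nt constant primer region; full probe sequence given). Purified or IVT nuclear receptor:RXRα heterodimers (3:1 NR:RXRα, mostly 270:90 nM) or homodimers were incubated for 1 h in PBS with 2% milk and no ligand, then detected with Alexa488 antibodies. Fluorescence from o1-orientation probes (~5 replicates averaged) was converted to z-scores against 500 random hg19 background probes. Variable regions are seed direct-repeat (DR0–DR5) sites, all their single-nucleotide variants and half-site ablations.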
row,Sequence,PBM binding z-score
1,ATCTCTAGGTAAAGAAAGTTCAGTGAATGCAAAT,2.17
2,CCAGACAGGTGAAAGGTAACGCAGTCTGGTACGC,0.77
3,TATACAGGGTCAAACGCCAGAGTACGAATGTCGA,5
4,CGAACTAGGTCATCCAGGACAGTGTATACATTGA,4.57
5,ATCTCTAGGTAAGACTAAGTTCAGTGAAGAACGC,1.7
6,CAAACTAGGTCAAGGACAAAGTCGGTTTGTGCCA,1.79
7,GCTTGTAGATCAAGGTTAAGAGAGACTAAGCTAA,-0.00778
8,TATTGTAGATCAGCAGGTTAAGAAAGCTGGCCAA,0.112
9,GGAACGAGGGAAAAGTTGATAGCATCTGTCGACG,-0.649
10,TCCAGTTGGTCAAAGGTCACACACTCGAAATGCG,5.31
11,CCTGCTAGGTCATGGTCAGCTATTCTACAGTATG,1.52
12,ATATGTAGGTTAGCTGGGGTCATTCTGACTAGGC,6.29
13,GCATATAGGTAATACAAGGTGAAATTCCGATTGT,0.179
14,CCACGGAGGACAGAAGGTCAGAGCTGTCCGCTTT,0.979
15,TCTTGTAAATCAAAGGTTAAGAAAGCCGAAGCCT,1.07
16,CGAACGAGGGGATGAGTTGATAGCAAATGCCGAT,-0.189
17,CAAACTAGGTCAAGGTCACAGTCGGTTTGTGCCA,5.06
18,CGAACTAGGTCAGAACAGGAAAGTGAAGGATGAT,0.0955
19,CCCCGGAGGACAACAGGAGGTCAGAGCTGCCAGA,1.91
20,GCTCGGAGGATAAGGTCAGAGCTTTGTCCGTAGA,1.15

row,Sequence,PBM binding z-score
1,CCTACTGGGACAAAAAGGTCATTGATGCCGATAA,4.78
2,GTACCAGGGTGAATAGGTCGTTGATGAGTAGGCG,1
3,TGTCAAAGTTCAAAGGTAACGTGAGTATCCACAC,5.2
4,TTACCAAGGTGGGCTGAGGTCGTTGATCCAACTC,2.6
5,CAAACTAGCTCACGAAAGGTCAAAGTCGAATGAC,4.32
6,CGACCTAGGTCATCCAGGACAGTGAATACATTGA,4.85
7,GCAGACAGGTGAAACGCAGGTAACTCATGGTGGC,-0.567
8,GCTTGTAGATCAAGGTTAAGCAAGACTAAGCTAA,0.0624
9,TCTGCTAGGTCAAGGATGGTCAGCTAATCTGCTA,1.18
10,AGAACGAGGGCGCGCTGAGTTGATAGCAGAGTAG,0.589
11,GGAACGAGGGCAAAGTTGATAGCATCTGTCGACG,1.23
12,TAGCCTAGGTCAGAACGGGCCAGTATACGCTATA,0.299
13,CGTCCAAGGTCAGGGAGGTCAGTGAATGCCGAGT,7.3
14,CCTAGCAAGCCAATCTGGGTCACTCAAGGCTTGA,0.396
15,AGTCAAAGTTCCCTAGGTAACGTAAGATTCAGCT,-0.251
16,CCTACTAGGCCACGAAAGGTCATTGATTCAGTGA,4.42
17,CCTATTGGGCCAAAAAGGTCATTGATGCCGATAA,5.02
18,TCGAGGAGGTTAGTCGGGGCATTCAGCCAACATA,3.8
19,CGTCCAAGATCAAAGGTCAGTGAAGAGATGACGG,3.08
20,CGACAAAGTTCAACTAAGGTAACGTAAAGCACGC,4.67
